In PubChem BioAssay AID2061318 (National Center for Advancing Translational Sciences (NCATS), 2025) one finds Potency data, which are given here for six compounds.

Structures are written as SMILES. Inconclusive results are not listed. Active and inactive are the calls of the source. Calls come from the whole dose curve; as a rule, active = well fitted inhibition curve with a large enough effect; inconclusive = small, poorly fitted or top-dose-only effect; inactive = flat fitted curve, though single readings scatter.

The nature of the test: Identification of antibody-drug conjugate (ADC) payloads which are substrates of ATP-binding cassette drug efflux transporters: ABCB1-HEK293-MDR-19 cell line. Particulars: HEK293 ABCB1 (MDR-19) viability, CellTiter-Glo, 48 h. The text has this: Antibody-drug conjugates (ADCs) feature an antibody recognizing a specific protein joined to a potent toxic payload. Numerous antibody-drug conjugates have received FDA approval; however, clinical resistance arises. Resistance mechanisms include decreased expression or mutation of the antibody target, impaired payload release, or increased expression of ATP-binding cassette (ABC) efflux transporters associated with multidrug resistance. We therefore sought to characterize the interaction of ABC multidrug transporters with ADC payloads. We performed a high-throughput screen with 27 common ADC payloads using cells lines expressing ABC transporters P-glycoprotein (P-gp, encoded by ABCB1) or ABCG2 (encoded by ABCG2). Confirmatory assays were also performed using cells transfected to express P-gp, ABCG2, or MRP1 (encoded by ABCC1). Several commonly used ADC payloads were substrates of P-gp, including calicheamicin gamma1, monomethyl auristatin E, DM1, and DM4. All the pyrrolobenzodiazepines tested - SJG136, SGD-1882, SG2057, and SG3199 - were substrates of P-gp, ABCG2, and MRP1. […] These findings highlight the risk of transporter-mediated resistance with certain ADC payloads and underscore the importance of selecting payloads that evade ABC transporter recognition in future ADC development.
HEK-293 cells were transfected with empty vector (pcDNA) or vector containing the human ABCB1 (MDR-19), ABCG2 (R-5), or ABCC1 gene (MRP1) and were maintained in EMEM with 2 mg/mL G418 added to maintain transporter expression. The HeLa derivative KB-3-1 and the P-gp overexpressing KB-8-5-11 subline were maintained in DMEM; KB-8-5-11 additionally received 100 ng/mL colchicine. H460 parental cells were obtained from the Division of Cancer Treatment and Diagnosis Tumor Repository, National Cancer Institute at Frederick, MD and were cultured in RPMI. The ABCG2 expressing subline H460 MX20 was generated by selecting H460 cells in 20 nM mitoxantrone. Media in all cases was supplemented with 10% FBS and 1% penicillin-streptomycin. We explored 27 common ADC payloads, in two orthogonal, paired cell line sets-a drug selected and transfected set for each transporter--to identify substrates of the ABC transporters P-gp and ABCG2. Compounds were sourced from Levena Biopharma (San Diego, CA), Selleck Chem (Houston, TX), ChemieTek (Indianapolis, IN), or Microsource Discovery Systems (Gaylordsville, CT). Screening was performed as previously described. Briefly, cells were plated at a density of 500 cells/well in 1536 well plates with compounds added using a 1536-head pin tool (Kalypsys, San Diego CA). Cells were incubated with cytotoxic drugs and processed with CellTiter Glo reagent (Promega, Madison, WI) to determine viability after 48 hours. P-gp substrates were identified by comparing compound activity between paired sets of low-expressing (sensitive) and over-expressing (resistant) cell lines.
In the case of `COc1cc2cc(c1Cl)N(C)C(=O)C[C@H](OC(=O)[C@H](C)N(C)C(=O)CCS)[C@]1(C)OC1[C@H](C)C1C[C@@](O)(NC(=O)O1)[C@H](OC)/C=C/C=C(\C)C2` (stereo partly specified), the Potency was 298 nM (active).
The same measure for `COc1cc2cc(C(=O)N3C[C@@H](CCl)c4c3cc(O)c3ccccc43)[nH]c2c(OC)c1OC`: 1.2 nM (active).
The same measure for `COc1cc2cc(c1Cl)N(C)C(=O)C[C@H](OC(=O)C(C)C)[C@]1(C)O[C@H]1[C@H](C)[C@@H]1C[C@@](O)(NC(=O)O1)[C@H](OC)C=CC=C(C)C2`: 14.9 nM (active); for `COc1cccc2c1C(=O)c1c(O)c3c(c(O)c1C2=O)C[C@@](O)(C(=O)CO)CC3OC1CC(N2CCOC(OC)C2)C(O)C(C)O1` (stereo partly specified): 1.7 nM (active); for `CC[C@@]1(O)C(=O)OCc2c1cc1n(c2=O)Cc2cc3ccccc3nc2-1`: 13.3 nM (active).
With `CC[C@H](C)[C@@H]([C@@H](CC(=O)N1CCC[C@H]1[C@H](OC)[C@@H](C)C(=O)N[C@H](C)[C@@H](O)c1ccccc1)OC)N(C)C(=O)[C@@H](NC(=O)[C@H](C(C)C)N(C)C)C(C)C`, the Potency was 66.6 nM (active).
